Screening data: PubChem BioAssay, National Center for Advancing Translational Sciences (NCATS)
Tau ThT inhib: qHTS for Inhibitors of Tau Fibril Formation, Thioflavin T Binding; Microtubule-associated protein tau (Homo sapiens), P10636; recombinant tau K18 P301L, heparin-induced fibrillization, ThT fluorescence; Potency, µM (series often up to 57.4 µM), inactives show at the top dose activity, negative = inhibition, hits mostly inhibitors; 2.1% of 270,000 active; AID 1460, 2008; note: potency is the fitted concentration of half-maximal effect; nearly all actives have a fitted effect of over 55% in size
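Aggregation was driven by heparin (20 uM final) acting on recombinant tau […] bearing P301L in 100 mM sodium acetate pH 7; fibrils were detected with Thioflavin T.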
FBPA coupling cs: qHTS Assay for Inhibitors of Fructose-1,6-bisphosphate Aldolase from Giardia Lamblia: Coupling assay counterscreen; coupling enzyme system counterscreen, AmpLite Red fluorescence; activity change, negative = inhibition, % at 58.2 µM, hits read low; 0.67% of 290,000 active; AID 2472, 2010; in the data active = activity change below about -30%
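Coupling enzymes only (glyceraldehyde-3-phosphate) + compound, at 57.5 uM final, 10 min RT; add substrate/coupling/AmpLite Red mix, 20 min RT; fluorescence ex 525/em 598 nm. Actives flag coupling-system interference.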
USP1 inh: Inhibitors of USP1/UAF1: Primary Screen; recombinant USP1/UAF1, Ub-Rhodamine cleavage fluorescence; Ubiquitin carboxyl-terminal hydrolase 1 (Homo sapiens), O94782; 0.23% of 390,000 active; Potency, µM (series often up to 57.1 µM), inactives show top-dose activity change, negative = inhibition, usual class: inhibitors; note: potency is the fitted concentration of half-maximal effect; nearly all actives have a fitted effect of over 60% in size
Target sequence (O94782 whole entry, looked up): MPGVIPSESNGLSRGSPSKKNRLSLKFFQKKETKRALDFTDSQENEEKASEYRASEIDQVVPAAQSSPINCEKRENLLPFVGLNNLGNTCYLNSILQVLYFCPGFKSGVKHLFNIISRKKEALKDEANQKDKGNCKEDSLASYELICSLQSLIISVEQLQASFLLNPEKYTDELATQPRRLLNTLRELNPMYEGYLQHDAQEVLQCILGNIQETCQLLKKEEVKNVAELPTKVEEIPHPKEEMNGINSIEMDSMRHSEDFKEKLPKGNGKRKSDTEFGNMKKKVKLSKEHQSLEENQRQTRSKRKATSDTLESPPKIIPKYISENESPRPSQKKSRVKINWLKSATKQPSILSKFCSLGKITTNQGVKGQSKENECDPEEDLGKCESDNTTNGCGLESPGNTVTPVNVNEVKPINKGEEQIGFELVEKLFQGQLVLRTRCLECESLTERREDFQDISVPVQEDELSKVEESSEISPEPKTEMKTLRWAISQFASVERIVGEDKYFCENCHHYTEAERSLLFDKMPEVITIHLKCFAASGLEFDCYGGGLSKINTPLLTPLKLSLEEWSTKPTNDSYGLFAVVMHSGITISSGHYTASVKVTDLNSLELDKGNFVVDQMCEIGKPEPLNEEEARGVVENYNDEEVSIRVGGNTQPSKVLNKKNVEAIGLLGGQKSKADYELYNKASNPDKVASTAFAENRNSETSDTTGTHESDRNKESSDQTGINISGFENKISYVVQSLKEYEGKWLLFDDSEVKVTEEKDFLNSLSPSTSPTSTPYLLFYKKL
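USP1/UAF1 complex (1 nM) preincubated 15 min at room temperature with compound, then Ub-Rho substrate (150 nM final) added. Kinetic fluorescence at 480/540 nm over 6 reads at 60 s intervals; 50 mM HEPES pH 7.8, 0.5 mM EDTA, 0.1 mg/ml BSA, 1 mM TCEP, 0.01% Tween-20.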
Tau FP inhib: qHTS for Inhibitors of Tau Fibril Formation, Fluorescence Polarization; Microtubule-associated protein tau (Homo sapiens), P10636; K18 P301L tau heparin fibrillization, Alexa594 FP, 6 h; Potency, µM (series often up to 57.7 µM), without a hit: at the highest dose activity, negative = inhibition, actives largely listed as inhibitors; 0.39% of 280,000 active; note: potency is the fitted concentration of half-maximal effect; nearly all actives have a fitted effect of over 55% in size
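Human K18 P301L fragment (15 uM unlabeled plus 0.24 uM Alexa 594-labeled) in 100 mM sodium acetate pH 7 with compound, aggregation induced by 20 uM heparin for 6 hr at 37 C. ThT (30 uM) added for 1 hr, then Alexa 594 FP read.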
Tau fluor cs: Counterscreen qHTS for Inhibitors of Tau Fibril Formation, Fluorescence Polarization; 0.93% of 280,000 active; tau K18 P301L Alexa594 fluorescence, heparin fibrillization; Potency, µM (series often up to 57.7 µM), without a hit: at the highest dose activity change, negative = decrease; note: potency is the fitted concentration of half-maximal effect; nearly all actives have a fitted effect of over 55% in size
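Human tau K18 P301L (15 uM unlabeled, 0.24 uM Alexa 594-labeled) in 100 mM sodium acetate pH 7 with 20 uM heparin, 6 hr at 37 C. ThT 30 uM added, 1 hr ambient; Alexa 594 FP and total fluorescence read at 555/632 nm.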
An asterisk follows results filed as active; ? = inconclusive; . = no result shown; [ ] = another dose, or the depositor's remark. This is a sample that favours compounds with a hit; in the whole collection about 2.3% have one here. Unless noted, calls come from the whole dose curve; as a rule, active = well fitted curve in the direction sought with a large enough effect; inconclusive = small, poorly fitted or top-dose-only effect, or another doubt; inactive = no such curve, though single readings can be large; an effect the other way counts as inactive or inconclusive. % is set by controls: 0 for no effect and ±100 for the full control effect.

SMILES | Tau ThT inhib | FBPA coupling cs | USP1 inh | Tau FP inhib | Tau fluor cs
c1ccc(SSc2ccccc2)cc1 | 25µM* | 5 | -33% | 13µM* | -19%
Cc1ccc2cc3c(ccc4ccccc43)c3c2c1CC3 | 16µM* | . | . | ? | -25%
C=C1C(=O)OC2CC3(C)OC3CCC(C)=CC(OC(C)=O)C12 (stereo unspecified) | . | . | -18% | . | .
CN(C)[C@@H]1C(=O)C(C(N)=O)=C(O)[C@@]2(O)C(=O)C3=C(O)c4c(O)cccc4[C@@](C)(O)[C@H]3[C@H](O)[C@@H]12 | 6.3µM* | -20 | ? | 11µM* | ?
Cl.Cl.Cl.Cl.Cl.Cl.N.N.N.N.NNNNN.NNNNN.O.O.[Ru].[Ru].[Ru] | 22µM* | -18 | . | ? | ?
CN(C)C(=O)Nc1ccc(-n2nc(C(C)(C)C)oc2=O)c(Cl)c1 | . | 0 | . | . | .
CCC1(C)CC(C(N)=S)CCO1 (stereo unspecified) | 13µM* | -1 | -23% | ? | -14%
CCOc1ccc(N2C(=O)NC(=O)/C(=C\c3cc(OC)c(OC)cc3[N+](=O)[O-])C2=O)cc1 | 14µM* | -3 | ? | ? | -24%
Cc1cc(/C=C2\C(=O)NC(=S)N(C)C2=O)c(C)n1C1CCCCC1 | ? | -1 | -10% | -1% | -11%
Cc1ccc(N2C(=O)/C(=C/c3ccc(CN(CCC#N)S(C)(=O)=O)o3)C(=O)NC2=S)cc1 | 22µM* | -1 | -15% | ? | -22%
O=c1[nH]c(=S)[nH]c(O)c1N=Nc1ccc(SC(F)F)cc1 | 3.5µM* | 1 | -16% | -16% | -20%
COc1cc(OC)c(OC)cc1CN1CCc2nc(N3CCN(c4ccccc4F)CC3)ncc2C1 | ? | . | -4% | 7% | -4%
Brc1c(Br)c(Br)c2n[nH]nc2c1Br | 3% | 18 | . | ? | -16%
O=c1[nH]c(=O)n(C2CCCCC2)c(O)c1C=Nc1ccc(N2CCOCC2)cc1 | 5% | 4 | -27% | 2% | 7%
Nc1c(C(=O)NCc2ccco2)c2nc3ccccc3nc2n1CCN1CCOCC1 | ? | -2 | -18% | 5% | ?
CN1C2CC(=O)CC1C(O)C2 (stereo unspecified) | . | 3 | . | . | .
COc1ccc2nc(N3CCN(C(=O)CS(=O)(=O)c4ccc(C)cc4)CC3)sc2c1 | ? | . | -18% | 7% | -13%
CCC(C)N1C(=O)NC(=O)C2(Cc3c(ccc4ccccc34)N(C)C2)C1=O (stereo unspecified) | 16µM* | -25 | -16% | ? | ?
Cc1ccccc1-c1nc(CS(=O)CC(=O)N2CCN(c3cc(Cl)ccc3C)CC2)c(C)o1 (stereo unspecified) | ? | . | -26% | 9% | -19%
Nc1c(C(=O)NCc2ccco2)c2nc3ccccc3nc2n1Cc1ccccc1 | ? | -28 | -17% | ? | ?
O=C1NC(=O)[C@]2(Cc3ccccc3N3CCN(c4ccccc4)CC32)C(=O)N1Cc1ccccc1 (stereo partly specified) | 32µM* | -6 | -16% | ? | -20%
CCc1ccc(NC(=O)c2ccc(F)c(S(=O)(=O)N3CCc4ccccc4C3)c2)cc1 | -2% | . | -15% | ? | -26%
O=C1NC(=O)N(c2ccccc2)C(=O)/C1=C/c1ccoc1 | ? | 1 | -20% | -9% | -5%
Cc1cc(C)n(-c2ccc(NN=C(C#N)C#N)cc2)n1 | 5µM* | 4 | -12% | 8% | ?
CCCCC/C=C\C/C=C\C/C=C\C/C=C\CCCC(=O)NCCCl | ? | 0 | . | -17% | 6%
CN(C)c1ccc(C=C2C(=O)NC(=O)NC2=O)cc1[N+](=O)[O-] | ? | 2 | -2% | -11% | -19%
